Active and inactive are the calls of the source.
What was measured:
[1] = test system: Human papillomavirus type 1a protein E7 (residues 44-93); experiment: HPV1a E7 fragment binders on microarrays, primary screen, biochemical, small-molecule microarray, residues 44-93, 635 nm fluorescence (AID 1108); conditions: small-molecule microarray binding, fluorescence 635 nm; higher = more signal;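 note: E7 fragment applied at 1 µg/mL in TBST for 1 h at 4 C; score combines spot fluorescence with its signal to noise ratio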
[2] = modulators of HCV replicon luciferase signal, primary screen, HCV replication inhibitor project, Huh7 cells, luciferase reporter (AID 1109); conditions: 48 h, higher = more signal;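 note: huh7 hepatoma cells harbouring a luciferase neomycin HCV replicon reporter; luciferase luminescence as measure of HCV replicon replication; test concentration not given here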
[3] = target: Left-right determination factor 2 (Homo sapiens) (UniProt O00292); experiment: LEFTY2 binders on small-molecule microarrays, primary screen, biochemical, small-molecule microarray, 635 nm fluorescence scan (AID 1110); conditions: LEFTY2 binding, higher = more signal
[4] = target: Calmodulin-1 (Homo sapiens) (UniProt P0DP23); experiment: CALM1 binders on microarrays, EGTA buffer, profiling panel, biochemical, small-molecule microarray, Cy5-labelled CALM1 (AID 1111); conditions: Cy5-CALM1 binding fluorescence, higher = more signal;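 note: labelled calmodulin applied in Tris saline Tween buffer holding calcium plus EGTA and DTT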
[5] = target: Calmodulin-1 (Homo sapiens) (UniProt P0DP23); experiment: calcium-bound CALM1 binders on microarrays, profiling panel, artefact control for SMM control-protein annotation, biochemical, small-molecule microarray, Cy5-labelled CALM1, plus calcium (AID 1112); conditions: Cy5-CALM1 binding fluorescence, higher = more signal;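 note: score merges spot fluorescence with signal to noise from triplicate slides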
[6] = small-molecule microarray binders of probe aWnt5a, primary screen, biochemical, biotinylated probe, 635/667 nm fluorescence (AID 1113); conditions: higher = more signal;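 note: score merges 667 nm fluorescence intensity with signal-to-noise per printed feature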
[7] = small-molecule microarray binders of probe aShh, primary screen, biochemical, biotinylated probe, 635/667 nm fluorescence (AID 1114); conditions: higher = more signal;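 note: probe is biotin-labelled aShh protein from a stem cell growth factor screen; measures binding of labelled protein to compounds printed on the slide; score merges feature fluorescence at 667 nm with signal-to-noise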
[8] = small-molecule microarray binders of probe aNog, primary screen, biochemical, biotinylated probe, 635/667 nm fluorescence (AID 1115); conditions: higher = more signal;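 note: probe is biotinylated aNog protein used at 0.15 µg/mL for 1 h at 4 C; z-score combines 667 nm fluorescence of each spot with its signal to noise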
[9] = target: Torsin-1A-interacting protein 1 (Homo sapiens) (UniProt Q5JTV8); experiment: LAP1 binders from COS7 cell lysate, primary screen, small-molecule microarray, 635/667 nm fluorescence (AID 1116); conditions: COS7-hLAP1 lysate binding, 635 nm fluorescence, higher = more signal
[10] = target: Alpha-bungarotoxin (Bungarus multicinctus) (UniProt P60615); experiment: alpha-bungarotoxin binders on microarray, profiling panel, artefact control for SMM control protein annotation, biochemical, small-molecule microarray, Alexa647 label, 635/667 nm fluorescence (AID 1117); conditions: alpha-BTX-A647 binding fluorescence, higher = more signal
Albumin (Bos taurus) = Albumin (Bos taurus) (UniProt P02769); experiment: bovine serum albumin binders on microarray, profiling panel, artefact control for SMM control protein annotation, biochemical, small-molecule microarray, Alexa647 label, 635/667 nm fluorescence (AID 1118); conditions: BSA-A647 binding, fluorescence 635 nm, higher = more signal;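 note: score merges 667 nm emission intensity and signal-to-noise per printed compound spot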
[11] = small-molecule microarray binders of probe aXIP, primary screen, biochemical, NeuroSMM set, 635/667 nm fluorescence (AID 1119); conditions: higher = more signal, called active from +8 up or from −8 down;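 note: probe is the protein aXip251-270 applied at 1 µg/mL to compound-printed slides; binding of probe to printed compounds measured as 667 nm fluorescence plus signal to noise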
[12] = small-molecule binders of probe aNOTCH3, primary screen, biochemical, small-molecule microarray, 635/667 nm fluorescence (AID 1120); conditions: higher = more signal;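 note: probe is a biotin-tagged antibody raised against NOTCH3 rather than NOTCH3 protein; score merges spot fluorescence near 667 nm with spot signal to noise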
[13] = small-molecule binders of probe aNOTCH2, primary screen, biochemical, small-molecule microarray, 635/667 nm fluorescence (AID 1121); conditions: higher = more signal;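 note: score merges feature fluorescence read at 667 nm with its signal to noise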
[14] = target: Carbonic anhydrase 2 (Homo sapiens) (UniProt P00918); experiment: CAII small-molecule binders, profiling panel, biochemical, small-molecule microarray, Alexa647-labelled CAII (AID 1122); conditions: CAII-A647 binding fluorescence, higher = more signal
[15] = COS7 lysate on small-molecule microarray, probe aHis, 635 nm (AID 1123); conditions: COS7 cell lysate, fluorescence, higher = more signal;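 note: z-score combines 667nm fluorescence intensity with signal-to-noise per printed compound spot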
[16] = compound binding in COS7 lysate, probe aLAP1, primary screen, cell lysate, small-molecule microarray (AID 1124); conditions: probe aLAP1, fluorescence, higher = more signal;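 note: lysate comes from COS7 cells expressing LAP1 and is applied at 0.3 µg/mL; score merges spot fluorescence near 667 nm with signal-to-noise over triplicate slides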
Sam68 (KHDRBS1) = experiment: Sam68 small-molecule binders, primary screen, biochemical, small-molecule microarray, 635 nm fluorescence (AID 1125); conditions: small-molecule microarray binding, higher = more signal;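 note: score merges 667 nm channel intensity with signal to noise over triplicate slides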
[17] = test system: Chordin-like protein 2 (CHRDL2); experiment: CHRDL2 small-molecule binders, primary screen, biochemical, small-molecule microarray, 635 nm fluorescence (AID 1126); conditions: small-molecule microarray binding, fluorescence 635 nm; higher = more signal;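 note: printed compound slides probed with Chrdl2 protein at 4 µg/mL for 1 h at 4 C; score merges 667 nm emission intensity with signal to noise over three replicate slides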
[18] = target: Concanavalin-A (Canavalia ensiformis) (UniProt P02866); experiment: ConA small-molecule binders, primary screen, artefact control for SMM control protein annotation, biochemical, small-molecule microarray, Alexa647 label, 635 nm (AID 1127); conditions: ConA-A647 binding fluorescence, higher = more signal;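 note: z combines 667 nm emission intensity with signal-to-noise across three replicate slides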
Chain of Concanavalin-A (Canavalia ensiformis) (P02866 whole entry, looked up): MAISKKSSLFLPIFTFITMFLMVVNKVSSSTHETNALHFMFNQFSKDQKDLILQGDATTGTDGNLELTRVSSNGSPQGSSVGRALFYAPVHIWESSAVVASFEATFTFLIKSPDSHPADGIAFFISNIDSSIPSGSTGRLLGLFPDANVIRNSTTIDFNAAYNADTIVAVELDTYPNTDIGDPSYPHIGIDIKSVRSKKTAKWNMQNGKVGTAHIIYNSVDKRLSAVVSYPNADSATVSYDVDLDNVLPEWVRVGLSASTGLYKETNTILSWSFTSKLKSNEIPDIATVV

Chain of Left-right determination factor 2 (Homo sapiens) (O00292 whole entry, looked up): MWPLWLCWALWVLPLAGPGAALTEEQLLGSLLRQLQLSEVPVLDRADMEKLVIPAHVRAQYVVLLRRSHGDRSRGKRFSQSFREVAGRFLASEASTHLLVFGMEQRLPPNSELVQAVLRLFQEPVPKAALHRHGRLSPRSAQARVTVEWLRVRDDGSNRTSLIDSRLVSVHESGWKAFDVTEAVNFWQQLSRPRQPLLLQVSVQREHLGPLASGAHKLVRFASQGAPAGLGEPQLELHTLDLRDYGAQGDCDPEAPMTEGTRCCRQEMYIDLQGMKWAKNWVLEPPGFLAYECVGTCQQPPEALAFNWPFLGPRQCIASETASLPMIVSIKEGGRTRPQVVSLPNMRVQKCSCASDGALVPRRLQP
Chain of Albumin (Bos taurus) (P02769 whole entry, looked up): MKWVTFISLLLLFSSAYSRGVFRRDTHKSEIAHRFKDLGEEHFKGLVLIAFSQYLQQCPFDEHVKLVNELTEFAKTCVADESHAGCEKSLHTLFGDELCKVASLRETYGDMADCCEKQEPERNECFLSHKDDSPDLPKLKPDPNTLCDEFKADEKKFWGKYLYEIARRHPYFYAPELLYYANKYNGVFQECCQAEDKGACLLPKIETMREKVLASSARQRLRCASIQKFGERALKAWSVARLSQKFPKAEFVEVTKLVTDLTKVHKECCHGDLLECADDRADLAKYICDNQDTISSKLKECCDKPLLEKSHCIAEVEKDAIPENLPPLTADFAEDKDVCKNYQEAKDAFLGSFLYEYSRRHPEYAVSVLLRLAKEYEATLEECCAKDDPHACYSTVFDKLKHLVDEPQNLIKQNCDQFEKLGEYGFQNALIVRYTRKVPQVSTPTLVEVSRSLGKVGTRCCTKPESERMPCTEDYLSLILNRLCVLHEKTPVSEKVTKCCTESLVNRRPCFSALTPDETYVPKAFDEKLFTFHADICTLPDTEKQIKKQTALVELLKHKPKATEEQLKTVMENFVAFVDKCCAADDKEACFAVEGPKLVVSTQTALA
Chain of Torsin-1A-interacting protein 1 (Homo sapiens) (Q5JTV8 whole entry, looked up): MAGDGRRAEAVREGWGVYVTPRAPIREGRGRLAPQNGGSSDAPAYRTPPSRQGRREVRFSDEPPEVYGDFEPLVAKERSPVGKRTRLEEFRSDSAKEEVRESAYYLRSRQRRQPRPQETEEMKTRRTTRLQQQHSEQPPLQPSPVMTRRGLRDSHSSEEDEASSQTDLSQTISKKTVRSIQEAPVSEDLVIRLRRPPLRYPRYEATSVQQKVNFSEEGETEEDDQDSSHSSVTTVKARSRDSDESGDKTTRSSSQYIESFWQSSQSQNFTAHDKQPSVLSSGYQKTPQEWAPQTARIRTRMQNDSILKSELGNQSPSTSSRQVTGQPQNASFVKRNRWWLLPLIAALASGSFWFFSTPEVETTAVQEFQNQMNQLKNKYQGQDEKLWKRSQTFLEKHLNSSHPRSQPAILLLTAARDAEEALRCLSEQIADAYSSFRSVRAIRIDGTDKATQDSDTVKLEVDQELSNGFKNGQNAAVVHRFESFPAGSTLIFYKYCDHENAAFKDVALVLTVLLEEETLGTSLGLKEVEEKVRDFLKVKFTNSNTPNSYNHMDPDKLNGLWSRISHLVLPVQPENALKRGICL
Chain of Alpha-bungarotoxin (Bungarus multicinctus) (P60615 whole entry, looked up): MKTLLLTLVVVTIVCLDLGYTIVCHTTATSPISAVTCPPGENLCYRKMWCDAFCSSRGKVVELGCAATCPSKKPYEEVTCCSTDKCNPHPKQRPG

Compound	composite z-score [1]	z-score [2]	composite z-score [3]	composite z-score [4]	composite z-score [5]	composite z-score [6]	composite z-score [7]	composite z-score [8]	composite z-score [9]	composite z-score [10]	composite z-score (Albumin (Bos taurus))	composite Z-score [11]	composite z-score [12]	composite z-score [13]	composite z-score [14]	composite z-score [15]	composite z-score [16]	composite z-score (Sam68 (KHDRBS1))	composite z-score [17]	composite z-score [18]
C=C(/C(=C/C[C@H](OC(C)=O)c1ccccc1OCCO)c1cc(C(=O)OC)ccc1OC)C(C)C	0.83	-1.74	0.0218	-0.227	-0.578	-0.096	0.0469	-0.0244	0.612	-0.0802	0.469	-0.0127 (inactive)	-0.0782	-0.173	0.491	1.26	-0.0654	0.527	-0.152	0.548
C=CCNC(=O)[C@@H]1[C@H]2C(=O)O[C@H](c3ccccc3)[C@H](c3ccccc3)N2[C@H](c2ccc(O)cc2)[C@@]12C(=O)N(C(=O)OCCOC)c1ccc(C#CC3(O)CCCCCC3)cc12	-1.18	-0.0817	-2.4	-0.901	-0.123	-0.221	-0.192	-0.343	-1.28	-1.42	-0.632	-0.245 (inactive)	-0.416	-0.153	-0.742	-0.642	-0.547	-0.669	-2.57	-0.533
CN(C)C(=O)[C@@]1(Cc2ccccc2CN=[N+]=[N-])N=C(c2ccc(OCCCO)cc2)O[C@H]1c1ccccc1CN=[N+]=[N-]	1.27	-2.63	-0.462	1.69	1	0.0655	0.551	0.771	1.56	1.11	0.936	0.608 (inactive)	0.602	0.202	0.703	2.79	0.15	0.873	-0.103	1.07
C=C(COC)C(=O)CC[C@@H](OC(=O)c1cccnc1)c1ccc(OCCO)cc1	0.757	-2.9	0.659	-0.299	-0.804	-0.0944	-0.237	0.678	0.975	0.661	-0.283	0.517 (inactive)	0.176	0.0362	0.751	1	0.211	0.629	1.12	0.388
COC(=O)c1cn(C[C@@H](Cc2ccccc2)NC(=O)N[C@H](CO)CCc2oc(C(C)=O)c(C(=O)OC)c2C(=O)OC)nn1	0.303	-0.407	0.993	-0.335	-0.616	0.02	-0.283	-0.0789	0.862	0.177	-0.0181	0.055 (inactive)	0.134	-0.128	0.182	0.5	0.421	1.01	1.15	0.299
COC(=O)[C@@]1(Cc2ccc(F)cc2)[C@H]2c3cc(C(=O)N4CCCC4)n(CCN4CNCC4=O)c3C[C@H]2CN1C(=O)c1ccccc1	1.44	-1.8	-1	-0.606	-0.234	0.307	0.151	-0.158	2.1	1.07	0.975	-0.476 (inactive)	0.323	-0.0345	0.766	3.18	0.197	0.592	-0.834	0.63
CC(C)OC(=O)C=C1C[C@@H](c2ccc(C(F)(F)F)cc2)O[C@@H](c2ccc(C(F)(F)F)cc2)O1	1.44	-0.512	-0.467	0.808	0.776	-0.0643	0.536	-0.261	2.25	1.83	0.856	-0.451 (inactive)	-0.102	-0.128	0.717	2.61	0.35	0.886	-0.782	1.09
[N-]=[N+]=Nc1ccccc1[C@@H]1OC(c2ccc(OCCCO)cc2)=N[C@]1(Cc1ccccc1)C(=O)NCC(O)CO (stereo not given in full)	0.883	-1.34	-0.879	2.21	1.18	0.0189	0.4	-0.4	2.95	2.56	0.937	0.66 (inactive)	0.453	0.178	0.765	3.2	1.14	0.897	-0.638	0.468
O=C(NCc1ccccc1)[C@@H]1c2ccccc2C(=O)N(Cc2ccccc2C(F)(F)F)[C@H]1c1ccc(CO)cc1	0.966	0.129	-0.948	-0.526	-0.317	-0.252	-0.419	-0.383	-0.934	-0.166	-0.0228	-0.683 (inactive)	-0.232	-0.13	0.759	0.829	2.63	0.227	-1.2	0.612
COC(=O)[C@@]1(Cc2ccc(F)cc2)[C@H]2c3cc(C(=O)N(C)C)n(CCc4ccc(O)c(OC)c4)c3C[C@H]2CN1C(=O)c1ccccc1	0.768	1.09	0.543	0.187	-0.323	1.2	2.74	2.48	0.279	0.434	0.24	-0.399 (inactive)	0.842	1.02	0.25	0.694	0.311	0.326	0.497	-0.0415
C=CCC(OC(C)=O)[C@@H]1[C@@H](N(Cc2ccc(-c3ccccc3)cc2)C(=O)Cc2ccc(F)cc2)c2cc(OCCCO)ccc2N1C(=O)Cc1ccc(OC)cc1 (stereo not given in full)	-0.0218	-0.71	0.0922	0.498	-0.124	-0.0478	-0.343	-0.394	-0.002	0.215	-0.0495	-0.101 (inactive)	-0.0817	-0.141	0.207	0.377	0.0514	-0.274	-0.0031	0.774
